# Screening results from PubChem.
# Only some compounds are listed: those with a hit (about 3% of all), similar ones and a draw of the others.
# LGR2 inh: blocks bursicon-induced cAMP signaling via Drosophila LGR2; HEK293 LGR2, CRE-luciferase, bursicon-stimulated, 4 h; inhibition, % at 9.99 µM; 380,000 compounds, 0.35% hits; AID 720647;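 active = drop in luminescence signal, shown as inhibition above about 50% in the replicate tests, limit read from the data, passing the limit was not always enough; inconclusive = probably only some replicates passing the limit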;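 also: agonist challenge used bursicon conditioned medium at about half maximal strength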
# MITF TRPM1 inh: MITF TRPM1 promoter inhibition in SK-MEL-5 cells; SK-MEL-5 TRPM1 promoter luciferase, 24 h; inhibition, % at 12.5 µM; 330,000 compounds, 0.83% hits;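 active = mean inhibition across replicates of 60% or more, whatever share of single replicates reaches that level; inconclusive = some that reach 60%, reason not given; inactive = mean inhibition across replicates below 60%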
# EBV LMP1 NFkB: reduces LMP1-driven NF-kappaB luciferase signal; inhibition, % at 12.5 µM; 350,000 compounds, 0.69% hits; LMP1-induced NF-kappaB luciferase reporter cells, luminescence; in the data active = inhibition above about 41%; inconclusive = no clear call, values can overlap the other calls;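 also: 0% = neutral control wells and 100% = reference inhibitor control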
# MITF act: MITF TRPM1 promoter activation in melanoma cells; activation, % at 12.5 µM; SK-MEL-5 TRPM1-promoter luciferase, 24 h; % of positive control, neutral wells = 0; 300,000 compounds, 0.75% hits;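 active = mean activation of at least 80% with every replicate also reaching 80%; inconclusive = mean reaches 80% but some replicate falls short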;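 also: 0% = neutral control wells and 100% = parthenolide positive control wells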
# TROY NFkB inh: blocks TROY-dependent signaling in reporter cells | Q293 LMP1-TROYcd NF-kB luciferase reporter, 4 h | inhibition, % at 10 µM | 360,000 compounds, 0.98% hits | AID 1347056;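 active = compounds whose plate-normalised and pattern-corrected inhibition of the luciferase reporter signal at the single screening dose is 50% or more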
# TWEAK-Fn14 inh: blocks TWEAK-Fn14 interaction in a reporter cell assay. TWEAK-stimulated Fn14 reporter cells, luciferase luminescence, 8 h. inhibition, % at 10 µM. 360,000 compounds, 2% hits. AID 1159606; in the data active = inhibition above about 50%
# Numbers without * were called inactive; ? = inconclusive; . = no result shown.
SMILES,LGR2 inh,MITF TRPM1 inh,EBV LMP1 NFkB,MITF act,TROY NFkB inh,TWEAK-Fn14 inh
Cn1cccc1/C=N/NC(=O)c1sc2ccccc2c1Cl,.,-39.0,-1.6,44.8,.,50.9*
CCC(=O)N1CC2(C1)[C@@H](c1ccc(-c3ccccc3C)cc1)[C@@H](CO)N2C(=O)CC,-1.3,.,.,.,.,.
Cc1ccccc1NC(=O)CSc1ccc(-c2ccc(-n3cccn3)cc2)nn1,-10.7,-14.0,-6.1,13.6,6.0,-46.9
N=C1SCC(=O)N1c1ncc(Cc2cccc(Cl)c2)s1,0.0,-0.4,-5.4,1.0,66.8*,102.3*
CC(C)NC(=O)N[C@H]1CC[C@@H](CCNS(=O)(=O)Cc2ccccc2)O[C@@H]1CO,-3.5,.,.,.,.,.
O=C(NC1CCC1)[C@@H]1[C@@H](CO)[C@@H]2Cn3c(cccc3=O)[C@H]1N2Cc1cc(F)ccc1F,6.7,.,.,.,.,.
CCN(CC(=O)Nc1ccc2c(c1)OCCO2)C(=O)COc1cc(C)ccc1Cl,5.5,9.0,1.2,-9.3,-2.9,87.2*
COc1ccc(CC2C(=O)NC(C)C(=O)N(C)C3Cc4ccc(cc4)Oc4cc(ccc4O)CC(C(=O)NC(C)C(=O)NC(C)C(=O)N2C)N(C)C3=O)cc1 (centres undefined),103.3*,98.4*,81.6*,.,84.3*,101.3*
CC(=O)Nc1ccccc1C,-12.3,2.8,4.2,-3.1,3.1,8.8
O=Cc1s/c(=N\S(=O)(=O)c2ccccc2)n(CCCCl)c1Cl,71.9*,96.7*,3.3,-96.1,35.1,96.2*
CN1c2ccc(-c3cccc(C#N)c3)cc2[C@H]2[C@H](CCN2S(=O)(=O)c2ccccc2)[C@H]1CO,6.3,.,.,.,.,.
CCOC(=O)c1cc([N+](=O)[O-])sc1N,3.9,15.3,3.0,-16.5,-4.7,2.1
CCC(C(=O)N1CCc2ccccc2C1)n1nc(C)n2c(cc3occc32)c1=O (centres undefined),.,-5.5,1.5,5.8,.,81.3*
Cn1c(NCC(O)c2ccccc2)nc2c1c(=O)n(Cc1ccc(Cl)c(Cl)c1)c(=O)n2C (centres undefined),25.5,11.1,10.2,-7.5,54.4*,48.6
Oc1ccc(Nc2nc(-c3ccc(O)cc3)cs2)cc1,.,-17.0,-13.0,15.3,3.6,2.1
O=C(COc1cccc(Cl)c1Cl)Nc1ccc2c(c1)CCC2,0.6,-23.0,-0.9,24.8,-23.2,-7.2
CC1CCN(C(=O)c2ccc(S(=O)(=O)Cc3ccccc3F)c([N+](=O)[O-])c2)CC1,39.5,46.0,12.4,-46.0,15.8,63.4*
OC(c1cc(-c2cccc(Cl)c2)nc2ccccc12)C1CCCCN1 (centres undefined),12.7,98.5*,-36.8,-97.4,-18.7,-1.3
COc1ccc(NC(=O)Nc2ccc3c(c2)C(=O)N([C@@H](C)CO)C[C@@H](C)[C@H](CN(C)Cc2ccc(C(=O)O)cc2)O3)cc1,-4.1,.,.,.,.,.
CN(C)CC(=O)N[C@H]1CC[C@@H](CCn2cc(CN(C)C)nn2)O[C@H]1CO,3.9,.,.,.,.,.
O=C(c1ccccn1)N1CC2(C1)[C@H](c1ccccc1)[C@H](CO)N2Cc1ccc(Cl)cc1,17.2,.,.,.,.,.
CN(C)/N=C/C=C1\CCC/C(=C\c2ccc(F)c(F)c2)C1=O,24.6,0.8,-96.7,0.9,-13.2,87.4*
CCCNC(=O)c1ccc(-c2nc3ccccc3s2)s1,.,9.4,-18.3,-13.0,.,51.7*
O=C(O)CCN1C(=O)S/C(=C\c2cccnc2)C1=O,-2.3,12.3,-4.3,2.3,78.7*,-2.4
Cc1ccn2c(Nc3ccc4c(c3)OCO4)c(-c3ccccn3)nc2c1,-31.3,33.5,2.0,-34.6,9.2,-12.8
SMILES,LGR2 inh,MITF TRPM1 inh,EBV LMP1 NFkB,MITF act,TROY NFkB inh,TWEAK-Fn14 inh
O=C(Nc1ccc(SC(F)F)cc1)c1ccc(F)cc1,-129.1,-84.8,-39.6,86.8*,-84.3,-9.7
O=C(OCC(=O)N1CCN(C(=O)c2ccco2)CC1)c1cc(-c2ccc(F)cc2)nc2ccccc12,.,1.8,5.3,-2.6,1.9,52.1*
CCOc1cccc(/C=N/NC(=O)c2cc(C3CC3)[nH]n2)c1O,-9.6,61.4*,-3.9,-57.8,-12.2,-17.4
c1cnc2ccc3ncccc3c2c1,-0.3,-2.0,-1.5,-0.1,0.7,-0.3
C[C@@H]1CN([C@@H](C)CO)C(=O)c2cc(C3=CCCCC3)cnc2O[C@@H]1CN(C)C(=O)c1cccnc1,6.1,.,.,.,.,.
COc1cccc(NC(=O)N2CCN(c3nc(-c4cccc(OC)c4)cs3)CC2)c1,-5.1,17.1,23.6,-19.1,36.7,67.0*
O=C(/C=C/c1ccc(O)cc1)c1ccc(O)cc1O,-45.1,-31.0,4.4,28.1,-22.1,58.6*
COc1ccc(-n2c(SCC(=O)Nc3ccc4c(c3)OCO4)nc3c(c2=O)SCC3)cc1,-7.2,2.5,76.0*,-7.1,-25.6,-4.8
CC(=O)Nc1cccc(C(=O)/C=C/c2ccc(/C=C/C(=O)c3cccc(NC(C)=O)c3)cc2)c1,-3.6,.,.,.,.,.
COCC(=O)Nc1ccc2c(c1)[C@@H]1C[C@H](CC(=O)NCc3ccncc3)O[C@@H](CO)[C@@H]1O2,-6.8,.,.,.,.,.
O=C(C[C@@H]1C=C[C@H](NC(=O)C2CC2)[C@H](CO)O1)Nc1ccccc1,7.3,.,.,.,.,.
COc1ccc2[nH]c(=O)c(CN(Cc3cccs3)S(=O)(=O)c3c(C)ccc4nsnc34)cc2c1,.,8.2,25.7,.,25.2,60.6*
CCc1nc(Nc2ccc3c(c2)OCO3)c2oc3ccccc3c2n1,.,-18.6,3.8,.,31.3,50.5*
CCCC#Cc1ccc2c(c1)O[C@@H](CN(C)C(C)=O)[C@H](C)CN([C@@H](C)CO)S2(=O)=O,2.4,.,.,.,.,.
COCCCNc1cc(C)nc2ccccc12,-9.0,-0.1,1.5,-1.3,-11.1,6.3
Cc1ccc(-n2nc3ccc(N)cc3n2)cc1,.,7.0,-11.7,-3.8,-48.1,-33.0
CCOc1ccc(-c2cc(C(=O)Nc3ccc(C)c(NS(C)(=O)=O)c3)[nH]n2)c(C)c1,12.4,.,.,.,39.4,51.5*
CCCCCC(=O)NN=C1CCN(Cc2ccccc2)CC1,8.3,-0.2,-7.5,1.3,-3.4,94.1*
COc1ccc(Cn2c(C)nc3c(c2=O)c2nc4ccccc4nc2n3Cc2ccco2)cc1,-18.0,?,13.1,-63.0,8.9,52.3*
CCc1nnc(NC(=O)CSc2ccc(-c3nc4ccccc4[nH]3)cn2)s1,.,-81.6,-18.0,87.1*,-62.7,5.1
Fc1ccc(COc2ccc(-c3nnco3)cc2)c(Cl)c1,-39.3,-25.9,1.9,29.6,-28.3,-59.0
O=C1c2cccnc2-c2ncccc21,.,-5.9,-0.3,6.7,-0.7,4.6
